The supplement of paper PMC3334620
In all, about 33,000 sequences were measured (“E-score (-0.5 to 0.5)”: median about -0.013, highest 2% from about 0.3 on). Many of the other results were omitted from the sample, so the highest values are more common in it than they were.

target: T1, Msn1 (UniProt P22148); assay: PBM E-score (8-mer binding enrichment) (E-score (-0.5 to 0.5)); higher = stronger / more preferred TF binding; settings: protein concentration: 200 nM; construct: GST-full length
T1 sequence: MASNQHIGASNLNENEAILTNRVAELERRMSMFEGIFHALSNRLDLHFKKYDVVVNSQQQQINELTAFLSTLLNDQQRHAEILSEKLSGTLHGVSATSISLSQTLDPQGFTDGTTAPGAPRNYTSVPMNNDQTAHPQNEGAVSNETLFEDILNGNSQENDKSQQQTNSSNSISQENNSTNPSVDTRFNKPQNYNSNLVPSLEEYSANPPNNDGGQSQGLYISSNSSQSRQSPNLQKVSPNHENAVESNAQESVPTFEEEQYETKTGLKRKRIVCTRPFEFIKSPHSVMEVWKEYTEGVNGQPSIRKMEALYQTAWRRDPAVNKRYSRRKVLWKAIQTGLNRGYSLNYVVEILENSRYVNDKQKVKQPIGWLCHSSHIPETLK
Outline: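 Bound GST-tagged yeast transcription factors, applied at about 100-200 nM to double-stranded universal all-10-mer Agilent arrays, were detected with fluorescent anti-GST. Scans were normalised with masliner. A modified Wilcoxon-Mann-Whitney statistic, the E-score, was assigned to each ungapped eight-base word pooled with its reverse complement by the Universal PBM Analysis Suite.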

| Sequence | PBM E-score |
| --- | --- |
| ACCTTCCA | -0.119 |
| CATTGTGC | 0.0753 |
| ATTAGGAA | -0.00879 |
| CTAACTTA | 0.227 |
| GCCAGTCA | -0.117 |
| GCGCTAGC | -0.0831 |
| ACTGTCCA | 0.0386 |
| GCTCTGCC | -0.281 |
| GCAACCGC | 0.0753 |
| CGGCCACG | -0.189 |
| TACGGGGA | -0.11 |
| AGATGTCC | 0.477 |
| ATTGTCCG | 0.468 |
| CTGCCCTC | -0.329 |
| AACGACAG | -0.0454 |
| ACAAATGC | 0.304 |
| GAGTCATC | -0.114 |
| AGTACTAA | 0.121 |
| GGGTCCGA | -0.115 |
| CGCGACAA | 0.304 |
| AGGCGTAG | -0.189 |
| ATACATAA | 0.21 |
| TACGACAA | 0.352 |
| AAAAGACA | 0.342 |

| Sequence | PBM E-score |
| --- | --- |
| CATAGATA | 0.126 |
| CATAGACA | 0.35 |
| CCTTTGAA | -0.154 |
| CGATAACC | 0.0193 |
| ACATGTTG | 0.235 |
| ACTGTCGC | -0.134 |
| CTGAACTC | -0.0622 |
| CACAGACA | 0.36 |
| CCGGCTCC | -0.269 |
| ACACTGTC | 0.165 |
| ATATATTG | -0.172 |
| GACATGGC | 0.276 |
| ATAAGAGC | 0.0327 |
| CATTGTCG | 0.21 |
| AAGCGAGA | -0.127 |
| GATTGTGC | -0.0365 |
| AAAGGACG | 0.032 |
| TAGCGTCA | -0.0365 |
| CGCATGTA | 0.0633 |
| ATGTCTGG | 0.323 |
| GAAGACAA | 0.36 |
| AACACATG | 0.07 |
| AAGCGCCC | -0.264 |
| ACGTGAAA | 0.119 |

| Sequence | PBM E-score |
| --- | --- |
| CAAATTTC | 0.184 |
| CATGGTCA | 0.117 |
| AGGGTCGC | -0.229 |
| CTTTGCTA | -0.0573 |
| ACATGTTC | 0.147 |
| ATTTTGAA | 0.126 |
| AGTACAAA | 0.44 |
| CTGTCCAA | 0.287 |
| AGGTACAA | 0.394 |
| ATATATTC | 0.163 |
| ATGTCATG | 0.411 |
| ACGGACGA | 0.0949 |
| AACAAAGC | -0.00117 |
| GAGAAACA | 0.0761 |
| CCCTTACC | -0.181 |
| AAAGGACC | -0.105 |
| ACTTGTCA | 0.369 |
| ATTGTCGC | 0.344 |
| GCAGGGAC | 0.163 |
| ACGACAAG | 0.0652 |
| ACGGACAT | 0.473 |
| CAGCAAAA | 0.0953 |
| CTTCCACC | -0.298 |
| GACCCGAC | -0.0784 |

| Sequence | PBM E-score |
| --- | --- |
| GCTGCGCC | -0.192 |
| GACAAGCC | 0.318 |
| CTAATGTC | 0.378 |
| ACAAATAG | 0.322 |
| ACGGTCAT | 0.0534 |
| ACATAAAA | 0.178 |
| ACGTCGCT | -0.211 |
| CTATGAGA | -0.0425 |
| AGAGGCAA | -0.0984 |
| ATCCCGTC | -0.0856 |
| GGACATAC | 0.48 |
| CCATTGGC | -0.0912 |
| CGACACAC | 0.0525 |
| TATTGGCA | 0.0554 |
| AGCTCCAT | -0.251 |
| CAATTCAG | 0.0996 |
| AGTTGTCA | 0.295 |
| ATTGCGGA | 0.145 |
| TTAGAAAA | 0.109 |
| GGACATAA | 0.477 |
| GCACAAGA | -0.0415 |
| CGACATGA | 0.207 |
